Source: PubChem BioAssay AID720519 (National Center for Advancing Translational Sciences (NCATS), 2013)
Records with an inconclusive call do not appear. The call rests on the fitted dose curve; in most records, active means well fitted activation curve with a large enough effect; inconclusive means small, poorly fitted or top-dose-only effect; inactive means flat fitted curve, though single readings scatter.

assay: qHTS for Inhibitors of Cell Surface uPA Generation: Confirmatory Assay for Cherry-picked Compounds; settings: cell surface uPA activity generation, qHTS confirmation; series mostly up to 115 µM; inhibition: at the top concentration; further: 0% is about no effect
Outline: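 RAW 264.7 cells at 4000/well, incubated overnight, then treated with compounds. After 24 h at 37 C, viability was read by ATPlite luminescence. An increase in signal indicates blocked uPA-dependent LF entry.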

inhibition, inactive:
COc1ccc(/C=C/C(=O)Nc2ccccc2Cl)cc1S(=O)(=O)N1CCOCC1 -1.84%, Brc1ccsc1/C=N/Nc1ccccc1 3.17%, CCS(=O)(=O)N1CCC(C(=O)NCc2ccc(OC)cc2OC)CC1 0.281%, O=C1N[C@@H](Cc2c[nH]c3ccccc23)C(=O)N[C@H]1Cc1ccccc1 1.15%, CCOCCCn1c(SCC(=O)Nc2oc(C)c3c(C)n[nH]c(=O)c23)nc2ccccc2c1=O -2.17%, N#Cc1cccc(NC(=O)Cn2cnc(S(=O)(=O)N3CCOCC3)c2)c1 -0.879%, COc1ccccc1NC(=O)Cn1nnc(-c2ccccc2NC(=O)c2cc3ccccc3oc2=O)n1 -2.06%, Cn1cnc([N+](=O)[O-])c1Sc1ccc(Br)cc1 -2.59%, Cc1cc(N2C(=O)C(O)=C(C(=O)c3ccco3)C2c2ccc(Cl)cc2)no1 (configuration not stated) -3.05%, Clc1ccc(-c2nc3ccccn3c2CN2CCSCC2)cc1 -3.54%, Cc1ccc(CN2CCN(Cc3cc4ccccc4o3)CC2CCO)cc1 (configuration not stated) -0.556%, CCN(CC)CCCn1c2c(c(SCC(=O)Nc3cccc4ccccc34)nc1=O)CCC2 -3.24%, COc1ccc(C(=O)NC(C)c2cnn(-c3ccccn3)c2C)o1 (configuration not stated) -1.83%, CCC(NC(=O)Cc1c(C)c2c(cc(C)c3c(C)c(C)oc32)oc1=O)C(=O)O (configuration not stated) -3.68%, CC(C(=O)Nc1nccs1)c1ccc([N+](=O)[O-])cc1 (configuration not stated) 4.15%, COc1cc(/C=C(/C#N)C(=O)Nc2ccccc2)ccc1OCc1ccc(C(=O)O)cc1 -0.128%, CCCN1CCN(C(=O)CCCn2c(C)c3cnn(-c4ccccc4)c(=O)c3c2C)CC1 -2.47%
